Source: PubChem BioAssay (NCATS)
Records with an inconclusive call do not appear. A number with no mark means an inactive call. Activity calls are given as the source filed them. The call rests on the fitted dose curve; in most records, active means well fitted inhibition curve with a large enough effect; inconclusive means small, poorly fitted or top-dose-only effect; inactive means flat fitted curve, though single readings scatter.

Assay: P-glycoprotein substrates identified in KB-8-5-11 adenocarcinoma cell line, qHTS therapeutic library screen (AID 1346987); further: nearly all actives have a fitted effect of over 65% in size
Settings: KB-8-5-11 (P-gp overexpressing) viability, CellTiter-Glo, 72 h; series mostly up to 44.5 µM; activity change, negative = cytotoxicity: at the top concentration
Summary of the method: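 KB-8-5-11, a colchicine-selected P-gp-overexpressing KB-3-1 subline, was grown without colchicine for the assay. Cells were seeded at 500 cells/well, dosed in concentration-response and incubated 72 h at 37 degree C, 5% CO2. Viability was read by CellTiter-Glo luminescence.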
On the % scale 0 is the no-effect control and ±100 the full control effect; potency means the concentration at half of the fitted maximal effect.

SMILES	activity change, negative = cytotoxicity	outcome	Potency
C#Cc1cnc2[nH]c(=O)n(C(CC)CC)c2n1	1.76%	–	–
CC1(C)CCC(C)(C)c2cc3c(cc21)Sc1ccccc1N=C3c1ccc(C(=O)O)cc1	-19.3%	–	–
CC(=O)N1CCN(NC(=O)c2ccc(F)cc2)CC1	–	inactive	–
C=C1[C@@H]2CC[C@@]3(C)[C@H](c4ccoc4)OC(=O)C[C@]13O[C@H]1CC(=O)C(C)(C)[C@H](CC(=O)OC)[C@]12C	3.99% [at 17.3 µM]	–	–
CC(C)c1cc2c(c(O)c1O[C@@H]1O[C@H](CO)[C@@H](O)[C@H](O)[C@H]1O)CC1(O)CCC(O)C(C)(C)C1CC2 (stereo not given in full)	8.06% [at 17.3 µM]	–	–
COC(=O)[C@]12C(=O)C(C)=C(O)[C@@]1(C)C(C)=CC1[C@@]34CC[C@@H](OC(C)=O)C(C)(C)C3[C@H](C[C@]12C)OC4=O (stereo not given in full)	7.73% [at 17.3 µM]	–	–
C=CC(C)(CC/C=C(\C)CC/C=C(\C)CC(O)/C=C(\C)C(=O)O)O[C@@H]1O[C@H](CO)[C@@H](O)[C@H](O)[C@H]1O[C@@H]1O[C@H](CO)[C@@H](O)[C@H](O)[C@H]1O (stereo not given in full)	–	inactive [at 17.3 µM]	–
O=C(NN1CCCCC1)c1nn(-c2ccc(Cl)cc2Cl)c(-c2ccc(C#Cc3ccc(C(F)(F)F)cc3)s2)c1CNS(=O)(=O)N1CCCC1	-4.08%	–	–
CCNC(=O)CCC/C=C\C[C@@H]1[C@@H](/C=C/C(O)CCc2ccccc2)[C@@H](O)C[C@@H]1O (stereo not given in full)	–	inactive	–
CC(C)(O)c1ccc2c(c1)C(=O)CC1[C@](C)(CO)CCC[C@]21C (stereo not given in full)	3.32%	–	–
Cc1nnc(C(C)C)n1C1CC2CCC(C1)N2CCC(NC(=O)C1CCC(F)(F)CC1)c1ccccc1 (stereo not given)	–	inactive	–
COC1CCCC/C(C)=C/C2C=C(C)C(C)C3C(CC(C)C)NC(=O)C23C(=O)C1 (stereo not given)	0.0759% [at 17.3 µM]	–	–
CCCCNC(=O)[C@@H]1Cc2ccccc2N1C(=O)[C@@H](N)CC	–	inactive	–
CCS(=O)(=O)N1CCC([C@@H](C)n2c(C)c(C(=O)NCc3c(OC)cc(C)[nH]c3=O)c3ccccc32)CC1	–	inactive	–
COC(=O)C12C(=O)C(C)=C(O)C1(C)C(C)=CC1C34CCC(OC3=O)C(C)(C)C4CCC12C (stereo not given)	6.08% [at 17.3 µM]	–	–
Cc1cc(Nc2ncc(Cl)c(Nc3ccccc3S(=O)(=O)C(C)C)n2)c(OC(C)C)cc1C1CCNCC1	–	–	6.51 µM (active)
COC(=O)C1=C[C@@H](O)[C@@H](O)[C@H](O[C@@H]2O[C@H](COC(=O)/C=C/c3ccccc3)[C@@H](O)[C@H](O)[C@H]2O)C1	5.89% [at 17.3 µM]	–	–
Cc1ccc(C(=O)Nc2ccc(Oc3cc4cnn(C)c4cc3-c3cn[nH]c3)c(F)c2)c(=O)n1-c1ccc(F)cc1	–	–	4.61 µM (active)
CC1C(=O)CC2C3C(O)CC(C(=O)O)C12CC3(C)C (stereo not given)	–	inactive	–
CC1(C)CC[C@]2(C(=O)O)CC[C@]3(C)C(=CCC4[C@@]5(C)CCC(O[C@@H]6OC[C@H](O)[C@H](O)[C@H]6O[C@@H]6O[C@H](CO)[C@@H](O)[C@H](O)[C@H]6O)[C@@](C)(CO)C5CC[C@]43C)[C@@H]2C1 (stereo not given in full)	–	inactive [at 17.3 µM]	–

SMILES	activity change, negative = cytotoxicity	outcome	Potency
CC1=CC[C@]2(C(=O)O[C@@H]3O[C@H](CO[C@@H]4O[C@H](CO)[C@@H](O[C@@H]5O[C@@H](C)[C@H](O)[C@@H](O)[C@H]5O)[C@H](O)[C@H]4O)[C@@H](O)[C@H](O)[C@H]3O)CC[C@]3(C)C(CCC4[C@@]5(C)C[C@@H](O)[C@H](O)[C@@](C)(CO)C5CC[C@]43C)C2C1C (stereo not given in full)	8.32% [at 9.29 µM]	–	–
O=S(=O)(Nc1ccc(C(O)(C(F)(F)F)C(F)(F)F)cc1)c1cccs1	5.55%	–	–
NC(=O)[C@H]1CCCCc2c1[nH]c1ccc(Cl)cc21	8.12% [at 17.3 µM]	–	–
C=C1CCC(OC(C)=O)C2(C)CC3(O)OC(=O)C(C)=C3CC12 (stereo not given)	–	inactive	–
C=C1C[C@@]23CC[C@@H]4[C@](C)(C(=O)O)CCC[C@@]4(C)C2=CC[C@H]1C3	–	inactive	–
C[C@@]12C[C@]3(O)O[C@H](O1)[C@]1(COC(=O)c4ccccc4)[C@H]3C[C@@]12O[C@@H]1O[C@H](COC(=O)c2ccccc2)[C@@H](O)[C@H](O)[C@H]1O	–	inactive [at 17.3 µM]	–
CC(=O)O[C@H]1[C@H](Oc2ccccc2COC(=O)C2(O)C=CCCC2=O)O[C@H](CO)[C@@H](O)[C@@H]1O (stereo not given in full)	-1.5% [at 17.3 µM]	–	–
CCOC(=O)c1ccc(N(C)c2csc(-c3ccccc3)n2)cc1	–	inactive	–
CC1=C(C)C(=O)OC(C(C)C2C(O)CC3C4C5OC5C5(O)CC(OC6OC(CO)C(O)C(O)C6O)CC(O)C5(C)C4CCC32C)C1 (stereo not given)	–	inactive [at 17.3 µM]	–
CC(=O)N(CC(C)C(=O)O)c1c(I)cc(I)c(N)c1I (stereo not given)	-13.9% [at 17.3 µM]	–	–
CC(=O)O[C@@H]1[C@@H](OC(=O)/C=C/c2ccccc2)[C@H](C)O[C@@H](O[C@H]2[C@@H]3C=CO[C@@H](O[C@@H]4O[C@H](CO)[C@@H](O)[C@H](O)[C@H]4O)[C@@H]3[C@@]3(CO)O[C@@H]23)[C@@H]1OC(C)=O	–	inactive [at 17.3 µM]	–
Cc1c(C)c2c(c(C)c1O)CC[C@@](C)(CCC[C@H](C)CCC[C@H](C)CCCC(C)C)O2	–	–	inactive
O=C(O)c1n[nH]c2c1C[C@H]1C[C@@H]21	–	inactive	–
COC1=CC(=O)C[C@@H](C)[C@]12Oc1cc(OC)cc(OC)c1C2=O	–	inactive	–
CC(O)CO (stereo not given)	-2.08%	–	–
Cc1nn(C)c2c1C(c1ccc(C(F)(F)F)cc1)C(C#N)=C(N)O2 (stereo not given)	7.4%	–	–
C=C[C@](C)(CC/C=C(\C)C(=O)O)O[C@@H]1OC[C@H](O)[C@H](O)[C@H]1O	–	inactive	–
COC1=CC(=O)O[C@@H](CCc2ccccc2)[C@@H]1O	4.29%	–	–
C[C@@H]1O[C@@H](O[C@H]2[C@H](O)[C@@H](O)[C@H](OC[C@H]3O[C@@H](OC(=O)[C@]45CCC(C)(C)C[C@H]4C4=CCC6[C@@]7(C)C[C@H](O)[C@H](O[C@@H]8O[C@H](CO)[C@@H](O)[C@H](O)[C@H]8O)[C@@](C)(C(=O)O)C7CC[C@@]6(C)[C@]4(C)CC5)[C@H](O[C@@H]4O[C@H](CO)[C@@H](O)[C@H](O)[C@H]4O)[C@@H](O)[C@@H]3O)O[C@@H]2CO)[C@H](O)[C@H](O)[C@H]1O (stereo not given in full)	–	inactive [at 9.29 µM]	–
C/C=C/C1=CC2=CC(=O)C(C)(O)C(OC(=O)c3c(C)cc(O)cc3O)C2CO1 (stereo not given)	6.83%	–	–
